# Laboratory results: PubChem BioAssay (Tox21)
# “And” between values parts separate entries of the source, which are not always exact repeats. Equal entries are not always repeated. Inconclusive results are not listed. Entries that show only a call come without a potency. The source made the active and inactive calls. Unless noted, calls follow the shape of the dose curve; as a rule, active = well fitted curve in the direction sought with a large enough effect in the repeat runs; inconclusive = weak or mixed curves; inactive = no such curve, though single readings can be large; an effect the other way counts as inactive or inconclusive. Positions of bridges follow the written chain, without caps; N, C: chain ends. Non-standard residues stand in square brackets, D forms with d. Residues, ends and D or L forms follow the SMILES beside them. ξ: configuration not given here. *: point of attachment. d(aThr) = C[C@@H](O)[C@@H](N)C(=O)O; ξThr(3R) = C[C@@H](O)C(N)C(=O)O; X3 = CC[C@@H](C)CCCCC(=O)*; dDab = NCC[C@@H](N)C(=O)O
# How the values were obtained:
# [1] = qHTS assay to identify small molecule antagonists of the glucocorticoid receptor (GR) signaling pathway - cell viability counter screen (AID 720693); also: nearly all actives have a fitted effect of over 55% in size; also: potency is read from the fitted curve at half-maximal effect
# [2] = qHTS assay for identifying genotoxic compounds that show differential cytotoxicity against isogenic chicken DT40 cell lines with known DNA damage response pathways - wild type cell line (AID 743012); also: nearly all actives have a fitted effect of over 60% in size; also: potency is read from the fitted curve at half-maximal effect
# Outline: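 Wild type DT40, 300 cells/well, ~0.5 h settle at 37 C/5% CO2; compounds in DMSO added by pintool; 40 h at 37 C/5% CO2; CellTiter-Glo, 30 min RT; luminescence.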
# [3] = qHTS assay for identifying genotoxic compounds that show differential cytotoxicity against isogenic chicken DT40 cell lines with known DNA damage response pathways - Rad54/Ku70 mutant cell line (AID 743015); also: nearly all actives have a fitted effect of over 60% in size; also: potency is read from the fitted curve at half-maximal effect
# [4] = qHTS assay to identify small molecule antagonists of the androgen receptor (AR) signaling pathway - cell viability counter screen (AID 743033; also: nearly all actives have a fitted effect of over 45% in size)
# [5] = target: Androgen receptor (Homo sapiens) (UniProt P10275); test: qHTS assay to identify small molecule agonists of the androgen receptor (AR) signaling pathway (AID 743036; active = well fitted activation curve with a large enough effect in the signal ratio in the repeat runs, with a control signal flat, not every such curve was filed as active; the % refers to the signal ratio)
# Outline: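 Quantitative HTS of the Tox21 10K library in HEK293 cells bearing a stably integrated UAS-controlled beta-lactamase reporter. Compound exposure lasted 16 h at 37C. Reporter activity was detected by FRET substrate fluorescence after 2 h at room temperature.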
# [6] = target: Androgen receptor (Homo sapiens) (UniProt P10275); test: qHTS assay to identify small molecule agonists of the androgen receptor (AR) signaling pathway using the MDA cell line (AID 743040; also: nearly all actives have a fitted effect of over 20% in size; also: potency is read from the fitted curve at half-maximal effect)
# Outline: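 MDA-kb2 breast carcinoma cells stably carrying an MMTV-driven luciferase reporter (AR- and GR-responsive) were seeded and held 5 h at 37C, 0% CO2, then exposed to compounds in DMSO for 16 h. Luminescence was read 30 min after ONE-Glo addition.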
# [7] = qHTS assay to identify small molecule antagonists of the androgen receptor (AR) signaling pathway using the MDA cell line - cell viability counter screen (AID 743041; also: nearly all actives have a fitted effect of over 45% in size)
# Outline: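 MDA-kb2 AR-luc human breast carcinoma cells (MMTV-luciferase, AR/GR responsive) were treated with compounds plus R1881 agonist for 16 h at 37 °C. Viability was read as CellTiter-Fluor fluorescence in the same wells as the reporter assay.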
# [8] = target: Androgen receptor (Homo sapiens) (UniProt P10275); test: qHTS assay to identify small molecule antagonists of the androgen receptor (AR) signaling pathway using the MDA cell line (AID 743042; also: nearly all actives have a fitted effect of over 55% in size)
# Outline: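 MDA-kb2 cells (human breast carcinoma, stably carrying an MMTV-luciferase reporter responsive to AR and GR) were plated at 3,000 cells/well and preincubated 5 hr at 37C, then given compound plus R1881 agonist for 16 h. ONE-Glo luminescence was read.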
# [9] = target: Androgen receptor (Homo sapiens) (UniProt P10275); test: qHTS assay to identify small molecule antagonists of the androgen receptor (AR) signaling pathway (AID 743035; active = well fitted inhibition curve with a large enough effect in the signal ratio in the repeat runs, not every such curve was filed as active; the % refers to the signal ratio)
# Outline: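 Fluorescence from a beta-lactamase FRET substrate (LiveBLAzer B/G, 2 h, room temperature) measured inhibition of R1881-stimulated signaling in GeneBLAzer AR-UAS-bla HEK293 cells exposed to compound for 16 h at 37C.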
# Chain of Androgen receptor (Homo sapiens) (P10275 whole entry, looked up): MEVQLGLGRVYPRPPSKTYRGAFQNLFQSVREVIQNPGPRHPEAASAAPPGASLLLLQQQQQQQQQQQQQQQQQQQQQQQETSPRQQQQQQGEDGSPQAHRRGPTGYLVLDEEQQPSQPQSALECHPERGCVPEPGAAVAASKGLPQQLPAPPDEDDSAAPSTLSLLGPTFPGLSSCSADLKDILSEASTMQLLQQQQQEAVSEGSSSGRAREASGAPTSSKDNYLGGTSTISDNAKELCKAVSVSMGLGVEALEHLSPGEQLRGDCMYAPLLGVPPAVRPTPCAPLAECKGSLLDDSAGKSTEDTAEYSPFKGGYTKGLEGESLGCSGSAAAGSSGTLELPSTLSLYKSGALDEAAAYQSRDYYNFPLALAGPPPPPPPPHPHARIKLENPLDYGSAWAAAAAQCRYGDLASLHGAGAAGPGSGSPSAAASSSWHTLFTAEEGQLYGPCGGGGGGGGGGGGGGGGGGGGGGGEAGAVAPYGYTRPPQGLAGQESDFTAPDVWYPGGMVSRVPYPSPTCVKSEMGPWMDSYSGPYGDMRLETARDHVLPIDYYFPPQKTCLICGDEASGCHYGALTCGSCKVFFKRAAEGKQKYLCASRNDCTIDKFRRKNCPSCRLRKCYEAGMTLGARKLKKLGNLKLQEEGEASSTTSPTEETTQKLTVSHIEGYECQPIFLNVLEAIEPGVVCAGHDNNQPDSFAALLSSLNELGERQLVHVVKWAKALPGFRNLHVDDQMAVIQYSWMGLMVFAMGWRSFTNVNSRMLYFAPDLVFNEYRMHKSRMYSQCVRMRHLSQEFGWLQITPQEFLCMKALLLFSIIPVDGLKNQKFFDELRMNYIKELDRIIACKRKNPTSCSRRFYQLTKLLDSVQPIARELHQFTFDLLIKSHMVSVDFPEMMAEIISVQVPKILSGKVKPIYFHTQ
Compound,Potency [1],Potency [2],Potency [3],Potency [4],Potency [5],Potency [6],Potency [7],Potency [8],Potency [9]
CCOC(=O)c1c[nH]c2cc(OCC(C)C)c(OCC(C)C)cc2c1=O,inactive,inactive,inactive,inactive,inactive,inactive,inactive,inactive,–
O=C(O)CO.[NH2-].[NH2-].[Pt+2],inactive,inactive,inactive,inactive,–,–,inactive,–,–
COc1cc([C@@H]2c3cc4c(cc3C(O[C@@H]3O[C@@H]5CO[C@@H](C)O[C@H]5[C@H](O)[C@H]3O)C3COC(=O)[C@@H]32)OCO4)cc(OC)c1OP(=O)(O)O (stereo not given in full),inactive,531 nM (active) and 750 nM (active),53.1 nM (active) and 75 nM (active),inactive,–,–,inactive,–,–
COC(=O)CCC[N+](C)(C)C,inactive,inactive,inactive,inactive,–,–,inactive,–,–
CCC(C)(C)OC(=O)N[C@@H](Cc1c[nH]c2ccccc12)C(=O)N[C@@H](CCSC)C(=O)N[C@@H](CC(=O)O)C(=O)N[C@@H](Cc1ccccc1)C(N)=O,inactive,inactive,inactive,inactive,–,–,inactive,–,–
N#CC(c1ccc(Cl)cc1)c1c(Cl)cc(-n2ncc(=O)[nH]c2=O)cc1Cl (stereo not given),inactive,29.8 µM (active),29.8 µM (active),inactive,–,inactive,inactive,inactive,–
CC1CCC(NC(=O)N(CCCl)N=O)CC1 (stereo not given),inactive,inactive,inactive,inactive,–,–,inactive,–,–
CC1=C(C(=O)OCCN(Cc2ccccc2)c2ccccc2)C(c2cccc([N+](=O)[O-])c2)C(P2(=O)OCC(C)(C)CO2)=C(C)N1 (stereo not given),inactive,29.8 µM (active),26.6 µM (active),inactive,–,–,inactive,–,–
O=C1c2ccccc2C(=O)C1c1ccc(Cl)cc1,inactive,inactive,inactive,inactive,–,inactive,–,inactive,–
CCCCc1cc2c(=O)c(C(=O)OC)c[nH]c2cc1OCc1ccccc1,inactive,inactive,inactive,inactive,–,–,inactive,–,–
C=C1CC[C@H](O)CC1=C/C=C1\CCC[C@]2(C)[C@@H]([C@H](C)CC[C@@H](O)C(C)(C)O)CC[C@@H]12,21.3 µM (active),7.5 µM (active),13.3 µM (active),inactive,–,inactive,inactive,inactive,–
CCCCC(=O)N(Cc1ccc(-c2ccccc2-c2nn[nH]n2)cc1)[C@@H](C(=O)O)C(C)C,inactive,inactive,inactive,inactive,–,–,inactive,–,–
C[C@@H]1C[C@H]2[C@@H]3CCC4=CC(=O)C=C[C@]4(C)[C@@]3(F)[C@@H](O)C[C@]2(C)[C@@]1(O)C(=O)COC(=O)c1cccc(S(=O)(=O)O)c1,inactive,inactive,inactive,inactive,–,0.0841 µM (active),inactive,inactive,–
CNC(=O)c1c(I)c(C(=O)NCC(=O)Nc2c(I)c(C(=O)O)c(I)c(C(=O)NCCO)c2I)c(I)c(N(C)C(C)=O)c1I,inactive,inactive,inactive,inactive,–,–,inactive,–,–
CCCCC(=O)O[C@H]1CC[C@H]2[C@@H]3CCc4cc(O)ccc4[C@H]3CC[C@]12C,inactive,18.8 µM (active),16.8 µM (active),inactive,–,–,inactive,–,–
C[C@H]1C[C@@H]2[C@H]([C@@H](O)C[C@@]3(C)[C@H]2CC[C@]3(O)C(=O)COC(=O)CCC(=O)O)[C@@]2(C)C=CC(=O)C=C12,inactive,inactive,inactive,inactive,–,–,inactive,–,–
CC[C@H](C)[C@@H]1NC(=O)[C@H](Cc2ccc(O)cc2)NC(=O)[C@@H](N)CSSC[C@@H](C(=O)N2CCC[C@H]2C(=O)N[C@@H](CC(C)C)C(=O)NCC(N)=O)NC(=O)[C@H](CC(N)=O)NC(=O)[C@H](CCC(N)=O)NC1=O,inactive,inactive,inactive,inactive,–,–,inactive,–,–
CN(CCO)CC(O)Cn1cnc2c1c(=O)n(C)c(=O)n2C (stereo not given) (tested in a mixture with another compound),inactive,inactive,inactive,inactive,–,–,inactive,–,–
CN(C)CC/C=C1/c2ccccc2CSc2ccccc21,inactive,11.4 µM (active),12.7 µM (active),–,–,inactive,inactive,inactive,–
CN(C)C=Nc1c(I)cc(I)c(CCC(=O)O)c1I,inactive,inactive,inactive,inactive,–,–,inactive,–,–
O=C1CCC(=O)N1CO,inactive,inactive,inactive,–,–,–,inactive,–,–
O=C(Nc1ccc(/C=C/c2ccc(NC(=O)c3cc(S(=O)(=O)O)c4cccnc4c3O)cc2S(=O)(=O)O)c(S(=O)(=O)O)c1)c1cc(S(=O)(=O)O)c2cccnc2c1O,inactive,inactive,29.8 µM (active),inactive,–,–,inactive,–,–
CCC(Oc1ccccc1)C(=O)N[C@@H]1C(=O)N2[C@@H]1SC(C)(C)[C@@H]2C(=O)O (stereo not given in full),inactive,inactive,inactive,inactive,–,–,inactive,–,–
CC1(C)S[C@@H]2[C@H](NC(=O)C(C(=O)O)c3ccsc3)C(=O)N2[C@H]1C(=O)O (stereo not given in full),inactive,inactive,inactive,inactive,–,–,inactive,–,–
CCOC(=O)Nc1ccc2c(c1)N(C(=O)CN(C)C)c1ccccc1CC2,inactive,61.1 µM (active),–,inactive,–,–,–,–,–
CC(C)=CCC/C(C)=C/C=C/C(C)=C/C=C/C(C)=C/C=C/C=C(C)/C=C/C=C(C)/C=C/C=C(\C)CCC=C(C)C,inactive,29.8 µM (active),–,inactive,–,inactive,inactive,inactive,–
Nc1c(Br)cc(Br)cc1CNC1CCC(O)CC1 (stereo not given),inactive,inactive,–,inactive,–,1.88 µM (active),inactive,inactive,inactive
CC[C@@H](C)CCCCC(=O)N[C@H](CCN)C(=O)N[C@@H](C(=O)N[C@H](CCN)C(=O)N[C@@H]1CCNC(=O)C([C@@H](C)O)NC(=O)[C@@H](CCN)NC(=O)[C@@H](CCN)NC(=O)[C@@H](CC(C)C)NC(=O)[C@@H](Cc2ccccc2)NC(=O)[C@@H](CCN)NC1=O)[C@@H](C)O (stereo partly drawn) (X3-[dDab][d(aThr)][dDab][dDab][dDab][dF][dL][dDab][dDab][ξThr(3R)]; lactam 4-C),inactive,inactive,inactive,inactive,–,–,inactive,–,–
CN(CC(=O)N1CCOCC1)Cc1c(Cl)cccc1NC(=O)c1ccccc1,inactive,23.7 µM (active),–,inactive,–,–,inactive,–,–
Cc1c(O)cc2c(c1C)O[C@](C)(CCC[C@H](C)CCC[C@H](C)CCCC(C)C)CC2,inactive,inactive,inactive,inactive,–,–,inactive,–,–
